The values below come from PubChem BioAssay.

Activity calls are given as the source filed them.

A short description of test [1]: small molecules captured by biotinylated probe aFSTL3 – biochemical, small-molecule microarray, fluorescence 635/667, stem cell growth factor project, primary screen (AID 1064).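 Also: measures binding of the biotinylated anti-FSTL3 antibody to printed compounds.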 To be noted: higher = more signal.
Test [2] in a line: binders from COS7 lysate, DM2A8 probe, primary screen, torsin A project, cell lysate, small-molecule microarray, fluorescence 635/667 (AID 1065). To be noted: higher = more signal, COS7 lysate expressing mutant human TOR1A.
Test [3] is described as follows: small molecules captured by biotinylated probe aFGF2 – biochemical, small-molecule microarray, fluorescence 635/667, stem cell growth factor project, primary screen (AID 1067).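 Also: measures binding of biotinylated aFGF2 protein to printed compounds on slides; z-score merges feature fluorescence and signal-to-noise across triplicate slides.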 To be noted: higher = more signal.
A short description of test [4]: small molecules captured by biotinylated probe aFGF10 – biochemical, small-molecule microarray, fluorescence 635/667, stem cell growth factor project, primary screen (AID 1071).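 Also: score merges 667 nm spot intensity and signal to noise from triplicate slides.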 To be noted: higher = more signal.
Test [5] addresses Neurogenic locus notch homolog protein 2 (Homo sapiens) (UniProt Q04721). Description: small molecules binding Notch2 protein – biochemical, small-molecule microarray, 635 nm fluorescence, stem cell growth factors, primary screen (AID 1073). To be noted: higher = more signal.
Test [6] has as its target Pro-neuregulin-1, membrane-bound isoform (Homo sapiens) (UniProt Q02297). As to the kind of experiment: small molecules binding neuregulin-1 protein – biochemical, small-molecule microarray, fluorescence 635/667, psychiatric disease protein project, primary screen (AID 1075).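 Also: score combines 667 nm spot fluorescence with signal to noise.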 To be noted: NRG1 binding, 635 nm fluorescence, higher = more signal.
Test [7] has as its system Neuregulin-1 EGF-like domain. Description: small molecules binding NRG1 EGF domain – biochemical, small-molecule microarray, 635 nm fluorescence, primary screen (AID 1081).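 Also: binding of the protein to compounds printed on small-molecule microarray slides.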 To be noted: higher = more signal.
The nature of test [8]: FRG1 expression reporter modulators in myotubes – cell-based, C2C12 myotubes, firefly/Renilla luciferase, luminescence, FRG1 inhibition for FSHD, primary screen (AID 1084). To be noted: FRG1 promoter luciferase, higher = more signal, called active from +8 up or from −8 down.
A short description of test [9]: small molecules captured by biotinylated probe aFST – biochemical, small-molecule microarray, fluorescence 635/667, stem cell growth factor project, primary screen (AID 1086).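 Also: score merges 667 nm fluorescence with signal-to-noise of each printed compound spot.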 As to conditions: higher = more signal.
Test [10] in a line: binders of probe aHhip on microarray, primary screen, stem cell growth factor project, biochemical, small-molecule microarray, fluorescence 635/667 (AID 1087).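 Also: score merges spot fluorescence at 667nm with spot signal to noise ratio.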 As to conditions: higher = more signal.
The test system of test [11] is PRMT1 (protein arginine N-methyltransferase 1). As to the kind of experiment: small molecules binding arginine methyltransferase PRMT1 – biochemical, small-molecule microarray, 635 nm fluorescence, primary screen (AID 1088).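 Also: binding of Prmt1 protein to compounds spotted on small-molecule microarray slides.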 As to conditions: higher = more signal.
A short description of test [12]: growth effects on S. cerevisiae YJM789 – YJM789 clinical isolate, OD600, 24 h, basal, primary screen (AID 1089).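 Also: growth of clinical yeast isolate S. cerevisiae YJM 789 seeded 1000 cells per well; test concentration not given here.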 As to conditions: higher = more signal, called active from +8 up or from −8 down.
A short description of test [13]: S. pombe growth modifiers, basal conditions – strain 972, OD600, 24 h, no modulator, primary screen (AID 1090).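 Also: basal condition with compound alone and no growth modifier present; test concentration not given here.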 To be noted: S. pombe 972 growth, higher = more signal, called active from +8 up or from −8 down.
A short description of test [14]: budding yeast growth modifiers under rapamycin – strain BY4716, OD600, 96 h, primary screen (AID 1091). Also: test concentration not given here. To be noted: S. cerevisiae BY4716 + rapamycin, higher = more signal, called active from +8 up or from −8 down.
Test [15] concerns the target Torsin-1A-interacting protein 2 (Homo sapiens) (UniProt Q8NFQ8). As to the kind of experiment: small molecules binding lysate-expressed LULL1 – cell lysate, human LULL1 lysate, 635/667 nm fluorescence, primary screen (AID 1092).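 Also: probe is lysate of COS7 cells overexpressing human LULL1; score merges per-feature 667 nm fluorescence with signal-to-noise.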 As to conditions: small-molecule microarray, hLULL1 lysate binding, 635 nm fluorescence; higher = more signal.
A short description of test [16]: optical density change of DRC41 E. coli – strain DRC41, OD650, 24 h, E. coli filamentation project, primary screen (AID 1093).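 Also: MC1000 strain lacking acrAB efflux and sulA so SOS filamentation is blocked; test concentration not given here.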 To be noted: E. coli DRC41 growth, higher = more signal, called active from +8 up or from −8 down.
A short description of test [17]: probe aLefty2 binding to arrayed compounds – biochemical, biotinylated probe, 635/667 nm fluorescence, primary screen (AID 1094).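 Also: score merges spot fluorescence near 667 nm with spot signal-to-noise ratio.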 As to conditions: small-molecule microarray, higher = more signal.
In test [18] the test system is Noggin (protein binding on small-molecule microarray). Description: small molecules binding Noggin protein – biochemical, 635/667 nm fluorescence, primary screen (AID 1095).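 Also: score merges 667 nm feature fluorescence with signal to noise over triplicate slides.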 To be noted: 635 nm fluorescence, higher = more signal.
Test [19] concerns the target Neurogenic locus notch homolog protein 3 (Homo sapiens) (UniProt Q9UM47). As to the kind of experiment: small molecules binding NOTCH3 protein – biochemical, 635/667 nm fluorescence, primary screen (AID 1096). To be noted: small-molecule microarray, 635 nm fluorescence, higher = more signal.
Test [20] can be described thus: probe aEGFR binding to arrayed compounds – biochemical, biotinylated probe, 635/667 nm fluorescence, primary screen (AID 1097).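 Also: probe is a biotinylated anti-EGFR antibody binding compounds printed on slides; score combines fluorescence near 667 nm and signal to noise of each spot.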 To be noted: small-molecule microarray, higher = more signal.

Neurogenic locus notch homolog protein 3 (Homo sapiens), sequence (Q9UM47 whole entry, looked up): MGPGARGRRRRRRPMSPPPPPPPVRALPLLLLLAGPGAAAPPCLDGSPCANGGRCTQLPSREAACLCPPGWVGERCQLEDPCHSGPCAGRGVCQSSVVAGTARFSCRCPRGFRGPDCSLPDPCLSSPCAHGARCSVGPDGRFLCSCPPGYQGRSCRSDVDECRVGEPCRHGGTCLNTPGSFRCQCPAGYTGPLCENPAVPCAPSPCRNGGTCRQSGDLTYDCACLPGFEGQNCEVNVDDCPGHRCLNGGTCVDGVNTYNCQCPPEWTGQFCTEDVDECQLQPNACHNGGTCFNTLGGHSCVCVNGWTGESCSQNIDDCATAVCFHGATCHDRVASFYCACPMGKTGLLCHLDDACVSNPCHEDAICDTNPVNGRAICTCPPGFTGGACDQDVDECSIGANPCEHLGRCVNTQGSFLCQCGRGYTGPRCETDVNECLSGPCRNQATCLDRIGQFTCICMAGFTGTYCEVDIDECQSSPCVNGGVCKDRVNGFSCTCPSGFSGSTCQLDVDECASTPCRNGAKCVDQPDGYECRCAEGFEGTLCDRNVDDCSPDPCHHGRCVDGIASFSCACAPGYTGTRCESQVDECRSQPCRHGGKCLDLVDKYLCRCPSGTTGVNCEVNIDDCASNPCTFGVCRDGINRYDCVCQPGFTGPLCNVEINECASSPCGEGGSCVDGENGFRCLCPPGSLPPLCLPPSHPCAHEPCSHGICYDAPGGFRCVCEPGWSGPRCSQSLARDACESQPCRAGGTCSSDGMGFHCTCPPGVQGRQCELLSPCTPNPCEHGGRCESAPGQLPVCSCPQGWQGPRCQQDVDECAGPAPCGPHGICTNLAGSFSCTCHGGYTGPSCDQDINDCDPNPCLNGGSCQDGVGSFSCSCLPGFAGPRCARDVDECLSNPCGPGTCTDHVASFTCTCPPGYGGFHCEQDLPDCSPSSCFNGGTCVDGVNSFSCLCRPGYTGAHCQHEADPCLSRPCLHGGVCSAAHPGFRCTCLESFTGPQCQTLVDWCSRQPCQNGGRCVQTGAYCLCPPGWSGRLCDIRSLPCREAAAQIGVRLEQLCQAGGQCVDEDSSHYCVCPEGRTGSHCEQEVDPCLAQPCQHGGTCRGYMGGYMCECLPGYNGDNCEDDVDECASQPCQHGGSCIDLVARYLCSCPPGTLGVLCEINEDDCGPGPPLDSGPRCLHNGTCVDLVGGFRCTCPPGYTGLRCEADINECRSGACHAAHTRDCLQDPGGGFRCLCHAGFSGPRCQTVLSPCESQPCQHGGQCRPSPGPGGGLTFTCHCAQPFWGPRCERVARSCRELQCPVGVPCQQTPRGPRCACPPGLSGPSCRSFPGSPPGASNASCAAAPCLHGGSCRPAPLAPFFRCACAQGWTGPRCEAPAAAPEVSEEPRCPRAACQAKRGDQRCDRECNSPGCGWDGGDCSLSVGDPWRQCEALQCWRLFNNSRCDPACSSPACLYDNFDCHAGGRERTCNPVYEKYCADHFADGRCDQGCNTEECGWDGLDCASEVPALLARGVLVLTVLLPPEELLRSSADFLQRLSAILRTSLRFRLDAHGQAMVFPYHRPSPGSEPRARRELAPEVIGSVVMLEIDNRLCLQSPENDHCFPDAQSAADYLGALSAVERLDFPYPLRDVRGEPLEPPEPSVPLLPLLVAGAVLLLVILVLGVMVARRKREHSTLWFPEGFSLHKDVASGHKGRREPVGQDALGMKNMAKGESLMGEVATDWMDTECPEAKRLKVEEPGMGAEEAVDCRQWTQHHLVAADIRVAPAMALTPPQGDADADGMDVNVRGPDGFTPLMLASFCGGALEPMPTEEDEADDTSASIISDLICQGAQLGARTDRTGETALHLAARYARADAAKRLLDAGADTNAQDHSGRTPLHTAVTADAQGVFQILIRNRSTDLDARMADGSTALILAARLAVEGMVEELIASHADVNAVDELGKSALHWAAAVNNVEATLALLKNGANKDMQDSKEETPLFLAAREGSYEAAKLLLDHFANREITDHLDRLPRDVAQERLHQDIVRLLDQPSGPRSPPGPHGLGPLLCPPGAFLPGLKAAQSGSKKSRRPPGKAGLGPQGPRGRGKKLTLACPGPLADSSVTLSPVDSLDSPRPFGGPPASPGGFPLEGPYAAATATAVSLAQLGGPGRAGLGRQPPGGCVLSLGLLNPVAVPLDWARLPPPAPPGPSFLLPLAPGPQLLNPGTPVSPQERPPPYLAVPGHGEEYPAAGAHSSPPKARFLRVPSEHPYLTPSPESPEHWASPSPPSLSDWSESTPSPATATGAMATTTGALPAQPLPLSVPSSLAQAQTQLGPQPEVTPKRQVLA
Torsin-1A-interacting protein 2 (Homo sapiens), sequence (Q8NFQ8 whole entry, looked up): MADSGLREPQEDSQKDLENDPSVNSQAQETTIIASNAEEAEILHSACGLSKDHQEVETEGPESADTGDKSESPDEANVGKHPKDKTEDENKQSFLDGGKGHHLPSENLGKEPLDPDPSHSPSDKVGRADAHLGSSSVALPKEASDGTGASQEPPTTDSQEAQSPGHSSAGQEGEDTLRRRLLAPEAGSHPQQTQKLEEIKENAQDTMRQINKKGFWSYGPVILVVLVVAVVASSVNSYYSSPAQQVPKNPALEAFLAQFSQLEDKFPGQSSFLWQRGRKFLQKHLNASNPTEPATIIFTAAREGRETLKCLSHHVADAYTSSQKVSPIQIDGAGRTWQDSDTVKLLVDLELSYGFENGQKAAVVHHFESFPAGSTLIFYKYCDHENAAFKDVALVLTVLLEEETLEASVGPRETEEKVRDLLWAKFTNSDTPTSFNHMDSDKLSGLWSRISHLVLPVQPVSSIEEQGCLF
Pro-neuregulin-1, membrane-bound isoform (Homo sapiens), sequence (Q02297 whole entry, looked up, the tested form may be a part, canonical isoform): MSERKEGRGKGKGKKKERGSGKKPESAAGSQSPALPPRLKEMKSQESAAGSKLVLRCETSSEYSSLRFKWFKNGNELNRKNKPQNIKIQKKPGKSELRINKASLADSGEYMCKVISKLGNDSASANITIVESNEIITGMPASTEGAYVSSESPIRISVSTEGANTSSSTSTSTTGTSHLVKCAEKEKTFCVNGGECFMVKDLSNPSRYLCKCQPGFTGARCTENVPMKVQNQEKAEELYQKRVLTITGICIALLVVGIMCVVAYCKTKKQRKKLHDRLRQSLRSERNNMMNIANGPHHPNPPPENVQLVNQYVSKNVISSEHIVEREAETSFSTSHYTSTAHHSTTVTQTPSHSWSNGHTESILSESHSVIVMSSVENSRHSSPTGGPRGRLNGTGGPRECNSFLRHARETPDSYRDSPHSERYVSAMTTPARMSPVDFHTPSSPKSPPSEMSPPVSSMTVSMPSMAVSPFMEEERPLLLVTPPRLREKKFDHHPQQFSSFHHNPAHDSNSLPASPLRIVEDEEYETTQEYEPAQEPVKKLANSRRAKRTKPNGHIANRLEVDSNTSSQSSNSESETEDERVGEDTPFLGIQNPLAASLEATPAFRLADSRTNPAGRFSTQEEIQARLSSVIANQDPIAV

As to `COc1ccc(CCNC(=O)[C@@]2(c3ccc([N+](=O)[O-])cc3)CC(=O)N(C(C)C)[C@@H]2c2ccc(CO)cc2)cc1`, the composite z-score was 0.988 in test [1]; -0.716 in test [2]; -0.116 in test [3]; -0.94 in test [4]; -1.38 in test [5]; 1.57 in [6]. Also, the composite z-score is 0.987 in [7]; -0.529 in [9]; -0.265 in [10]; -0.383 in test [11]; 2.99 in [15]; 0.11 in test [17]. For the same compound, the values for the composite z-score in [18], in test [19] and in [20] were -1.2, -0.791 and -0.318, respectively. The z-score was -1.39 (inactive) in test [8]; -1.15 (inactive) in test [12]; -1.2 (inactive) in [13]; -1.1 (inactive) in test [14]; 1.89 (inactive) in [16].

`COC(=O)[C@@]1(Cc2ccccc2)[C@H]2c3cc(C(=O)N4CCCC4)n(CCN4CNCC4=O)c3C[C@H]2CN1C(=O)c1ccccc1`: the composite z-score in [1] came to 0.243; in test [2], 1.35; in test [3] it was 0.106; in test [4], 0.598; in test [5] it was 1.4; in test [6], 1.71. Besides, the composite z-score in [7] was 1.37; in test [9], 0.604; in [10], 0.209; in test [11], -0.337; in test [15], 1.93; in test [17] it was 0.154. Besides, the composite z-score was -0.113 in [18], 0.494 in test [19] and -0.013 in test [20]. Besides, the z-score is 1.41 (inactive) in test [8]; -0.465 (inactive) in [12]; 0.826 (inactive) in test [13]; -0.153 (inactive) in test [14]; -0.0756 (inactive) in test [16].

For the compound `CCCCCCc1nc(-c2cc(C)c(OC)c(C)c2)cc2c1[Si](C(C)C)(C(C)C)O[C@H]2c1ccccc1`, the composite z-score in [1] is -0.315; in test [2], -0.397; in test [3], -0.14; in test [4] it was -0.324; in test [5] it was -0.209; in test [6] it was -0.626. The composite z-score is -1.04 in test [7]; 0.0223 in [9]; 0.0505 in [10]; -0.118 in test [11]; -0.685 in test [15]; -0.107 in test [17]. Also, the figures for the composite z-score in test [18], in [19] and in [20] were -0.346, -0.496 and -0.168, respectively. Besides, the z-score in [8] was 0.119 (inactive); in test [12], 0.955 (inactive); in test [13] it was 0.659 (inactive); in test [14], -0.558 (inactive); in test [16], -0.54 (inactive).

As for `C=CCNC(=O)[C@@H]1[C@H]2C(=O)O[C@H](c3ccccc3)[C@H](c3ccccc3)N2[C@H](c2ccc(OCCO)cc2)[C@@]12C(=O)N(C(=O)OCCOC)c1ccc(C#CC3(O)CCCCCC3)cc12`, the composite z-score came to 1.33 in test [1]; 1.16 in [2]; 0.126 in test [3]; 0.552 in test [4]; 1.42 in [5]; 0.508 in test [6]. In addition, the composite z-score in test [7] was 1.03; in test [9] it was 0.624; in test [10] it was -0.322; in test [11], 1.56; in [15], 1.6; in test [17] it was 0.505. Also, the composite z-score in [18] amounted to 0.205; in test [19] it was 0.955; in test [20], 0.108. The z-score in [8] is 0.132 (inactive); in test [12] it was -1.05 (inactive); in [13] it was -1.64 (inactive); in test [14], 3.24 (inactive); in [16] it was 2.89 (inactive).

`Cc1ccc(S[C@]2(C(=O)NCCN3CCOCC3)CC(=O)N(C3Cc4ccccc4C3)[C@@H]2c2ccc(CO)cc2I)cc1`: the composite z-score in [1] was 1.1; in [2], 0.677; in [3], -0.19; in test [4], -0.761; in test [5], -1.11; in [6], 1.69. In addition, the composite z-score in [7] is 0.544; in test [9], 0.336; in [10], -0.0994; in test [11], 1.01; in test [15] it was 1.96; in [17], 0.366. The composite z-score in test [18] was -1.62; in [19], -0.484; in test [20], -0.204. In addition, the z-score in [8] was -0.974 (inactive); in test [12], -2.08 (inactive); in test [13], -5.05 (inactive); in test [14], 0.401 (inactive); in test [16], 1.75 (inactive).
